From PubChem BioAssay
The full list was thinned out, with hits kept by preference.
Pf Dd2 growth – blocks in vitro growth of P. falciparum Dd2; actives 4.3% (n = 120,000); AID 1347417; P. falciparum Dd2 growth, SYBR Green, 72 h; Potency, µM (doses to about 28.9 µM), actives largely listed as inhibitors; active = well fitted inhibition curve with a large enough effect; note: nearly all actives have a fitted effect of over 65% in size
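Readout: SYBR Green fluorescence, 485 nm excitation, 535 nm emission, after ~16 h lysis at 37C. Before that, Dd2-infected red cells (2.5% hematocrit) grew 72 h with compound, 29 uM top final concentration.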
Each line names hits and unclear results; the compound was inactive in the other large screens.

Cc1ccc(CNC(=O)c2ccc3c(c2)CN(Cc2ccc(N(C)C)cc2)CCO3)cc1	none
Cc1ccn(CC(=O)N2C[C@@H](COc3ccccc3)[C@H](C(N)=O)C2)n1	none
COCCN1CCN(C[C@@H]2C=C(C)[C@H](Cc3nnc(-c4cccnc4)o3)C[C@H]2C(C)C)CC1	none
COCCc1nncn1C1CCN(C(=O)c2ccc(C)c(F)c2)CC1	none
CN(CC1CCOCC1)C(=O)c1cccc(F)c1	none
CC(C)N1C[C@H](O)C[C@H]1c1nnc2n1CCN(C(=O)CCC1CCCC1)C2	none
Cc1ccc(Sc2ccc(N3CCCC(C(=O)Nc4ccc(F)cc4F)C3)nn2)cc1 (stereo not drawn)	none
CCOC(=O)c1ccc(N2C(=O)c3n[nH]c(-c4cccs4)c3C2c2cccc(F)c2)cc1 (stereo not drawn)	Pf Dd2 growth 7.94µM
COc1ccc(C2=C(C(C)=O)Sc3nnc(-c4ccc(C)cc4)n3N2C(C)=O)cc1OC	Pf Dd2 growth 2.51µM
COc1ccc(-c2noc(CN(CC3CCC(=O)N3)C(C)C)n2)c(OC)c1OC (stereo not drawn)	none
COc1ccc(C(=O)N[C@@H]2CCC[C@@H]2C(=O)NCCCn2cccn2)cc1	none
Cc1cc2nn(-c3ccc(F)cc3)nc2cc1NC(=O)c1cc(Cl)ccc1Cl	none
COc1ccc2c(c1)CCN=C2C[C@H]1CN(C(=O)Nc2ccccc2)CC[C@H]1CC(=O)O	none
COC(=O)c1ccc(CN2C(=O)[C@@H]3C[C@@H](O)CN3C3(CN(C4CCN(C(C)=O)CC4)C3)C2=O)cc1	none
O=C(CC1N=C2c3ccccc3N=C(SCc3ccc(F)cc3)N2C1=O)NCCc1ccccc1 (stereo not drawn)	none
O=C(O)COc1ccc(-c2nccc3c2C(=O)N(Cc2cccc(C(F)(F)F)c2)CC(CNC(=O)c2cccc(Cl)c2)O3)cc1 (stereo not drawn)	Pf Dd2 growth 10µM
O=C(NC1CCN(c2cc(C(F)(F)F)ncn2)CC1)c1ccco1	none
CN(C)c1ccc(CN2C[C@H](O)C[C@H]2c2nc(-c3cccnc3)no2)cc1	none
Cn1cncc1CNC(=O)c1cc(-c2ccc(F)cc2)cc2ncn(C)c12	none
CCOc1ccccc1CNC(=O)c1ccc2c(c1)N(S(C)(=O)=O)CC2	none
CCn1c(=N)n(CC(O)COc2ccccc2)c2ccccc21 (stereo not drawn)	Pf Dd2 growth 7.1µM
CCn1c2c(c(=O)n3ncc(C(=O)N4CCN(c5ccc(C(C)=O)cc5)CC4)c13)CN(Cc1ccc(OC)cc1)CC2	Pf Dd2 growth 10µM
COc1cccc(CC(=O)N2[C@@H]3CC[C@H]2CC(NC(=O)c2ccncc2)C3)c1 (stereo partly drawn)	none
CC1=C[C@@H](CNC(=O)c2cnccn2)[C@H](C(C)C)C[C@H]1Cc1nc2ccc(C)cc2[nH]1	none
Cc1ccc(NC(=O)c2ccc3c(c2)N(S(C)(=O)=O)CC3)cc1	none
CCN1c2cc(C(=O)Nc3ccc(F)c(F)c3)ccc2C(=O)N2CCCCC21 (stereo not drawn)	none
CC1(C(=O)NCc2ccccc2)CCCCC(=O)N1 (stereo not drawn)	none
COc1ccc(Cl)cc1C(=O)N1CCC(Oc2ccc3c(cnn3CCC(=O)O)c2)CC1	none
O=c1cc(-c2ccncc2)oc2c(-c3ccccc3O)nccc12	Pf Dd2 growth 1.8µM
COc1ccc(CNC(=O)N2CCC(c3noc(-c4cnccn4)n3)C2)cc1 (stereo not drawn)	none
O=C(Nc1ccc(Oc2ccccc2)cc1)O[C@@H]1CO[C@H]2[C@@H]1OC[C@@H]2NC(=S)Nc1cccc2ccccc12	Pf Dd2 growth 13µM
CSc1ccc(-c2cccc(CN)c2)cc1	Pf Dd2 growth 10µM
COc1cc(-c2nc3ncccn3c2Nc2ccc(C)cc2C)ccc1O	Pf Dd2 growth 13µM
CCOC(=O)CCc1c(C)nc2c(c(C)nn2-c2ccc(C)cc2)c1C	none
CCN1CCN(c2ncc3c(n2)CCN(Cc2ccc(C)s2)C3)CC1	none
CCCCN1C(=O)[C@@H]2C[C@@H](O)CN2C2(CN(C3CCN(C(C)=O)CC3)C2)C1=O	none
COc1cccc(CNC(=O)Cn2c(-c3ccc(F)cc3)nc(C)cc2=O)c1	none
Cc1nnc2n1C(C)CN(C(=O)CCCn1nnc(-c3ccc(F)cc3)n1)C2 (stereo not drawn)	none
CC(=O)N1Cc2ccccc2CC2(CCCN(CC3CCOCC3)C2)C1 (stereo not drawn)	none
Cc1nn(-c2ccc(C(F)(F)F)cc2)c(C)c1[C@@H]1C=C[C@@H](NC(=O)C2CCCCC2)C1	none
Cc1ccc(OCC(=O)N2CCC(N3CC4CC(C3)[C@H]3CCCC(=O)N3C4)CC2)cc1 (stereo partly drawn)	none
CCOC(=O)c1nc(Nc2ccc(C(C)=O)cc2)c2ccccc2n1	none
O=C1NC(=NC2CCCCC2)C2(CCN([S+](=O)([O-])c3cccc(C(F)(F)F)c3)CC2)N1c1cccnc1	none
O=C(Nc1ccccc1)Nc1ccc([C@H]2OCC(=O)N(Cc3ccc(F)cc3)[C@@H]2CO)cc1	none
CC(C)CC(=O)N1CCC2(CC1)NCCc1c2[nH]c2ccccc12	none
CN(C(=O)CN1CCOCC1)C1CCc2nn(C)c(=O)n2CC1 (stereo not drawn)	none
CC(=O)c1ccc(NC(=O)Cn2ccn3nc(-c4ccc(F)cc4)c(CO)c3c2=O)cc1	none
O=C(Cn1c2c(c(=O)n1Cc1ccccc1)CCN(Cc1ccccc1)C2)NCc1ccc2c(c1)OCO2	none
O=C(c1cccnc1)N1CCC(Oc2cccc(F)c2)C1 (stereo not drawn)	none
COc1ccc2[nH]c3c(c2c1)CCNC31CCN(C(=O)COc2ccc(F)cc2)CC1	none
CC(=O)N[C@H]1CC[C@]2(C)CC[C@@H](C(C)C(=O)NC(C)C)[C@H](O)[C@H]2[C@@H]1C (stereo partly drawn)	none
COCCC1(C(=O)O)CCCCC(=O)N1 (stereo not drawn)	none
COc1ccccc1-c1cnc(Nc2ccc(CN3CCN(C)CC3)cc2)c2c1CCO2	Pf Dd2 growth 7.1µM
COc1ccc(CNC(=O)C[C@@H]2C[C@@H](C(C)C)[C@H](CC#N)C=C2C)cc1	none
O=C1CCN(S(=O)(=O)c2ccccc2)CCCN(C(=O)Nc2ccccc2F)CCN1	none
COc1ccc(-c2cn(C)c(=O)n3cc(COc4ccccc4)nc23)c(C)c1	none
CCOc1ccccc1NC(=O)CSc1nc2c(oc3ccccc32)c(=O)n1Cc1ccco1	none
COc1ccc(Br)cc1CNC(=O)c1ccc2c(c1)N(Cc1ccc(C)cc1)CCS2	none
CC1=C[C@@H](CNC(=O)NC2CCCCC2)[C@H](C(C)C)C[C@H]1Cc1nc2ccc(C)cc2[nH]1	none
CC1=C[C@@H](CNC(=O)CCC(=O)O)[C@H](C(C)C)C[C@H]1Cc1nc2ccc(F)cc2[nH]1	none
CCN(CC)C(=O)CCc1ccc2c(c1)CN(C(=O)NC(C)C)CCO2	none
CCOC(=O)c1cc(-c2ccc(C)cc2)n(CCC(=O)Nc2ccc(C(C)C)cc2)c1C	Pf Dd2 growth 8.9µM
Cn1c2ccccc2c2cnn(CC(=O)NCc3ccc(Cl)cc3)c(=O)c21	none
CC(=O)N1CCc2c(sc3c2c(=O)n(Cc2ccccc2)c(=O)n3Cc2ccc(C)cc2)C1	none
COCC1CN(C2CCC2)CC12CCN(C(=O)c1ccccn1)CC2 (stereo not drawn)	none
Cc1cc(OCCN2CCOCC2)c(C)c2c1CC[C@@H]([C@H](C)C(=O)N1CCCCC1)C2	Pf Dd2 growth 11µM
COc1ccc(CN2C(=O)CO[C@H](c3ccc(NC(=O)c4ccccc4C)cc3)[C@H]2CO)cc1	none
COc1cc(NC(=O)N2CCCC(Cn3cnc4cccnc43)C2)cc(OC)c1OC (stereo not drawn)	none
COc1ccc(C)cc1NC(=O)C[C@H]1NC(=O)c2ccccc2NC1=O	none
O=C(c1ccc2c(c1)N(Cc1ccccc1Cl)C(=O)c1ccccc1S2)N1CCCC1	none
COc1ccccc1N1CCC(N2CCN(CCCc3ccccc3)C(CCO)C2)CC1 (stereo not drawn)	Pf Dd2 growth 10µM
